Screening results as filed in PubChem BioAssay.
Sampled rows, rich in hits. Any-hit rate of the full collection: about 13%.
Pf growth 96h = P. falciparum growth inhibition at 96 hour, primary screen for plastid delayed-death inhibitors | AID 504834 | 6.9% of 320,000 active | P. falciparum luciferase reporter growth, 96 h | Potency, µM (highest dose often 28.7 µM), for the others: at the top dose activity change, negative = inhibition, usual class: inhibitors; note: potency is the fitted concentration of half-maximal effect
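Readout is luminescence from an integrated firefly luciferase in P. falciparum. Red cells, 2% hematocrit and 0.05% parasitemia final, were cultured with compound through two parasite generations (96 hours) at 37 C, 5% CO2.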
Pf growth 48h = P. falciparum growth inhibition at 48 hours (one generation). P. falciparum luciferase growth in erythrocytes, 48 h. Potency, µM (titrated, usually from 28.7 µM), for inactives: at the top dose activity change, negative = inhibition, usual class: inhibitors. 5.9% of 310,000 active. AID 504832; note: potency is the fitted concentration of half-maximal effect
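Firefly luciferase activity from engineered P. falciparum reports growth; inhibitors lower the luminescent signal. Cultures contained 2% hematocrit erythrocytes at 0.1% final parasitemia.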
HCV inh = HCV inhibition. Huh7.5.1 HCVcc-Cre infection, luciferase reporter, 44 h. Potency, µM (highest dose often 41.8 µM), without a hit: at the top dose activity change, negative = inhibition, most hits filed as inhibitors. 3.4% of 340,000 active. AID 651820; note: potency is the fitted concentration of half-maximal effect
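After 44 h co-culture of compound, cells and HCVcc-Cre (~0.5 moi), substrate is added for 15 min at room temperature and luciferase measured over 15 sec. Cells were seeded at 1,000/well and pre-cultured 4 h.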
HCMV inh = inhibitors of human cytomegalovirus; HFF cells, HCMV-luciferase reporter, 72 h; hits give low values; activity change, negative = inhibition, % at 57.5 µM; 4.5% of 410,000 active; AID 1259415; in the data active = activity change below about -60%; inconclusive = no clear call, values can overlap the other calls; inactive = above about -39%
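Human foreskin fibroblasts infected with luciferase-reporter HCMV at MOI 1 PFU/cell, compounds at two doses. Luciferase measured 72 h post infection; normalized to buffer-only basal and Salinomycin (10uM) controls.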
* = called active by the depositor. Unless noted, calls come from the whole dose curve; as a rule, active = well fitted inhibition curve with a large enough effect; inconclusive = small, poorly fitted or top-dose-only effect, or another doubt; inactive = no such curve, though single readings can be large or run the other way. % is set by controls: 0 for no effect and ±100 for the full control effect.

How did CN(C(=O)C1CCOC1)c1nnc(-c2ccncc2)s1 (configuration not stated) do in these assays?
Pf growth 96h: inconclusive; Pf growth 48h: 2.6%; HCV inh: 4.6%; HCMV inh: 16.4

How did Cc1cc(Cl)ccc1OCC(=O)N(Cc1ccc(N(C)C)cc1)CC1CCCO1 (configuration not stated) do in these assays?
HCMV inh: -30.0

Results for COc1ccc(CNC(=O)c2cc3cc(C)ccc3n2C)cc1 ?
HCMV inh: -78.6*

How did COc1cc(OC)c(NC(=O)CSC2=Nc3ccccc3N=C(c3ccc(F)cc3)C2)cc1Cl do in these assays?
HCMV inh: 18.6

Results for C#CCOCCOCCOCCNc1nc(N2CCN(C(=O)[C@H](Cc3ccc(O)cc3)n3cc([C@@H](N)CC(C)C)nn3)CC2)nc(N2CCN(C(=O)[C@H](Cc3cc4ccccc4[nH]3)n3cc([C@@H](N)CC(C)C)nn3)CC2)n1 ?
Pf growth 96h: -98.4%; Pf growth 48h: inconclusive; HCV inh: 16.1%; HCMV inh: -14.4

How did COC(=O)/C=C1\OCc2cc(OC)c(OC)cc21 do in these assays?
HCMV inh: -4.2

Results for O=C(Nc1ccc(Cl)c(C(F)(F)F)c1)C1CCCN(S(=O)(=O)c2cnc[nH]2)C1 (configuration not stated) ?
Pf growth 96h: 10.4µM*; Pf growth 48h: inconclusive; HCV inh: inconclusive; HCMV inh: 0.4

What do the screens show for `COC(=O)Cn1ccc2cc(S(=O)(=O)N3CCCCCC3)ccc21`?
Pf growth 96h: inconclusive; Pf growth 48h: -3.6%; HCV inh: 4.6%; HCMV inh: 1.0

How did Cc1cc(C)cc(NC(=O)C(=O)NCC(c2ccc3c(c2)OCO3)N2CCOCC2)c1 (configuration not stated) do in these assays?
HCMV inh: -17.3

How did Cc1ccccc1N(CC(=O)NC1CCCC1)C(=O)c1oc(C(C)(C)C)cc1C do in these assays?
Pf growth 96h: inconclusive; Pf growth 48h: 11.7µM*; HCV inh: inconclusive

What do the screens show for `CCCCN1C(=O)C(CC(=O)NCc2cccc3ccccc23)CC(C(=O)N(C(C)C)C(C)C)=C1C` (configuration not stated)?
HCMV inh: -9.0

Results for O=C(Cn1ncc2c(=O)oc3ccccc3c21)N1CCc2ccccc2C1 ?
Pf growth 96h: 34.8%; Pf growth 48h: 8.4%; HCV inh: -15.4%; HCMV inh: 36.1

How did COc1cc(/C=C/C(=O)N2CCC=CC2=O)cc(OC)c1OC do in these assays?
Pf growth 96h: inconclusive; Pf growth 48h: 9.28µM*; HCV inh: 31.6µM*; HCMV inh: -97.0*

What do the screens show for `COc1ccc(Cl)cc1NC(=O)Cn1c(=O)n2nc(-c3ccccc3)nc2c2ccccc21`?
HCMV inh: -13.1

How did O=C(CN1CCN(CC(=O)Nc2ccccc2Cl)CC1)NCC1(N2CCOCC2)CCCCC1 do in these assays?
Pf growth 96h: inconclusive; Pf growth 48h: 10.4µM*; HCV inh: inconclusive; HCMV inh: 0.5

How did Cc1nc2ccccc2c2oc(C(=O)NCC3COc4ccccc4O3)cc12 (configuration not stated) do in these assays?
Pf growth 96h: 7.6%; Pf growth 48h: 2.0%; HCV inh: 10µM*; HCMV inh: inconclusive

How did CCOc1ccc(CNC(=O)C2CCN(S(=O)(=O)N3CCCCC3)CC2)cc1 do in these assays?
HCMV inh: -36.5

What do the screens show for `O=C(NCCc1ccc(F)cc1)Nc1ccccc1Cl`?
Pf growth 96h: 25.4%; Pf growth 48h: inconclusive; HCV inh: -14.1%; HCMV inh: -63.4*

How did CC(C)Cn1c(SCC(=O)N2CC(=O)Nc3ccccc32)nc2ccccc21 do in these assays?
Pf growth 96h: inconclusive; Pf growth 48h: inconclusive; HCV inh: -5.2%; HCMV inh: -38.9

How did Cc1cc(C(C)(C)C)c(OC(=O)[C@@H]2OC(c3ccccc3)=C[C@H]2c2ccccc2)c(C(C)(C)C)c1 do in these assays?
Pf growth 96h: inconclusive; Pf growth 48h: 5.22µM*; HCV inh: 9.8%; HCMV inh: -28.3

Results for Cc1ccc(S(=O)(=O)CCc2nc3ccccc3[nH]2)cc1 ?
Pf growth 96h: -18.0%; Pf growth 48h: -12.1%; HCV inh: -0.5%; HCMV inh: -69.4*

What do the screens show for `COC(=O)c1c(-n2c(C)cc(C=O)c2C)sc2c1CCCC2`?
Pf growth 96h: inconclusive; Pf growth 48h: 10.4µM*; HCV inh: -19.7%; HCMV inh: -75.9*

How did O=C(Nc1cccnc1)c1cnn2c(C(F)F)cc(C3CC3)nc12 do in these assays?
Pf growth 48h: 8.2%; HCV inh: inconclusive; HCMV inh: 0.1

How did CCOc1ccc(S(=O)(=O)c2c(C(=O)c3ccc(C)c(C)c3)cnc3ccccc23)cc1 do in these assays?
HCMV inh: -3.4

What do the screens show for `CCCCN(CC)CCNC(=O)c1cc2c(C)nc3ccccc3c2o1`?
Pf growth 96h: 11.0%; Pf growth 48h: inconclusive; HCV inh: 6.31µM*; HCMV inh: inconclusive

Results for O=C(Nc1ccc(C2=NCCN2)cc1)c1ccc(C(=O)Nc2ccc(C3=NCCN3)cc2)c([N+](=O)[O-])c1 ?
Pf growth 96h: 0.147µM*; Pf growth 48h: 0.37µM*; HCV inh: -0.4%; HCMV inh: inconclusive

Results for COc1cc2ncnc(NCc3ccccc3)c2cc1OC ?
Pf growth 96h: inconclusive; Pf growth 48h: inconclusive; HCV inh: -12.4%; HCMV inh: -19.5

Results for Cc1c(NC(=O)c2cc(-c3ccccc3)nc3ccccc23)c(=O)n(-c2ccccc2)n1C ?
HCV inh: -30.0%; HCMV inh: -15.1

How did O=C(CSc1nc2ccccc2c(=O)n1CCCN1CCOCC1)Nc1cccc(S(=O)(=O)N2CCCCCC2)c1 do in these assays?
Pf growth 96h: 0.522µM*; Pf growth 48h: 0.522µM*; HCV inh: 12.6µM*; HCMV inh: inconclusive

Results for Cc1ccc(/C=C/c2onc(C)c2S(=O)(=O)N2CCC(C(=O)NCc3ccc(Cl)cc3)CC2)cc1 ?
HCMV inh: 5.3

What do the screens show for `COc1ccc(CCn2c(=N)c(C(=O)NC3CCCC3)cc3c(=O)n4ccccc4nc32)cc1`?
Pf growth 96h: inconclusive; Pf growth 48h: inconclusive; HCV inh: inconclusive; HCMV inh: -101.2*

What do the screens show for `CCc1ccccc1NC(=O)CN1CCCN(Cc2cc(C)ccc2C)S1(=O)=O`?
HCMV inh: 0.0

What do the screens show for `COc1ccc(-c2oc3c(c2C#CCCCCO)C(OCCO)CC3)cc1` (configuration not stated)?
HCMV inh: -16.1

What do the screens show for `Cc1ccc(S(=O)(=O)c2nc(C)c3c(n2)CCC3)cc1`?
Pf growth 96h: 2.5%; Pf growth 48h: -17.2%; HCV inh: 11.7%; HCMV inh: 16.3

How did COc1ccc(N2CCN(C(=O)NCc3ccc(OC)c(OC)c3)CC2)cc1 do in these assays?
Pf growth 96h: -4.2%; Pf growth 48h: 21.0%; HCV inh: 7.4%; HCMV inh: -67.7*

What do the screens show for `CCOC(=O)c1ccc2c(c1)sc(=NC(=O)c1ccco1)n2CCOC`?
Pf growth 96h: 2.0%; Pf growth 48h: 12.1%; HCV inh: -11.4%; HCMV inh: -68.1*

What do the screens show for `O=C(C[C@H]1CC[C@H]2[C@@H](COC[C@@H](O)CN2C(=O)c2cnccn2)O1)NCc1ccc(Oc2ccccc2)cc1`?
HCMV inh: -67.9*

Results for C#CCOCCOCCOCCNc1nc(N2CCN(C(=O)[C@H]([C@@H](C)CC)n3cc([C@@H](N)CC(C)C)nn3)CC2)nc(N2CCN(C(=O)[C@H](Cc3cc4ccccc4[nH]3)n3cc([C@@H](N)C(C)CC)nn3)CC2)n1 (some centres not stated) ?
Pf growth 96h: 1.17µM*; Pf growth 48h: 4.65µM*
